Assay results taken from PubChem BioAssay (NCI).
About 83,000 compounds went through this panel and 20% of them were active in at least one assay; those are over-represented in the sample as a whole.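 Cell lines were cultured in 96-well plates, exposed to a single compound concentration, and assessed for percent growth 48 hours later.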 The source made the active and inactive calls. The calls were made as follows: active = growth percent below 10; inactive = the rest.

Experiments:
Assay in all cases: NCI-60 one-dose screen, 48 h (100 = growth as untreated, 0 = no growth, -100 = all killed)
[1] = system: SR leukemia; conditions: 10 µM unless noted
[2] = system: RPMI-8226 leukemia; conditions: 10 µM unless noted
[3] = system: OVCAR-8 ovarian; conditions: 10 µM unless noted
[4] = system: OVCAR-5 ovarian; conditions: 10 µM unless noted
[5] = system: OVCAR-4 ovarian; conditions: 10 µM unless noted
[6] = system: SK-OV-3 ovarian; conditions: 10 µM unless noted
[7] = system: IGROV1 ovarian; conditions: 10 µM unless noted
[8] = system: OVCAR-3 ovarian; conditions: 10 µM unless noted
[9] = system: NCI/ADR-RES ovarian; conditions: 10 µM unless noted
[10] = system: T-47D breast; conditions: 10 µM unless noted
[11] = system: BT-549 breast; conditions: 10 µM unless noted
[12] = system: MDA-MB-435 melanoma; conditions: 10 µM unless noted
[13] = system: SW-620 colon; conditions: 10 µM unless noted
[14] = system: MCF7 breast; conditions: 10 µM unless noted
[15] = system: HCT-116 colon; conditions: 10 µM unless noted
[16] = system: HCC-2998 colon; conditions: 10 µM
[17] = system: KM12 colon; conditions: 10 µM unless noted

Measured: growth

CNC(=O)c1cccc2cc(Oc3ccnc4cc(OCC5(N)CC5)c(OC)cc34)ccc12
inactive: [1] 27.6% | [2] 81.7% | [3] 48.9% | [4] 65.3% | [5] 49.4% | [6] 69.8% | [7] 39.5% | [8] 61.4% | [9] 76% | [10] 92.2% | [11] 59.7% | [12] 24.1% | [13] 46.9% | [14] 49.1% | [15] 33.2% | [16] 92% | [17] 45.9%

CC(=O)Nc1cccc(-n2c(=O)n(C3CC3)c(=O)c3c(Nc4ccc(I)cc4F)n(C)c(=O)c(C)c32)c1
inactive: [1] 46.4% | [2] 45.5% | [3] 39% | [5] 37% | [6] 11.3% | [7] 16.9% | [8] 85.5% | [9] 46.6% | [10] 51.3% | [11] 60.7% | [12] 27.7% | [13] 19% | [14] 80.8% | [15] 10.6% | [17] 23%
active: [4] 6.47% | [16] -26.9%

CNC(=O)c1ccc(Nc2ncc(C(F)(F)F)c(NCc3nccnc3N(C)S(C)(=O)=O)n2)cc1
inactive: [9] 29.8%
active: [1] -21.3% | [2] -26.7% | [3] -0.118% | [4] 0.954% | [5] 1.68% | [6] -21.1% | [7] 3.11% | [8] 9.41% | [10] -12.4% | [11] -5.77% | [12] 8.89% | [13] -4.11% | [14] 2.04% | [15] 1.19% | [16] 8.5% | [17] 1.91%

COc1cc(F)c(F)c(Nc2ccc(I)cc2F)c1NS(=O)(=O)C1(C[C@H](O)CO)CC1
active: [7] 9.36% | [16] -23.6%
inactive: [1] 57.7% | [2] 37.8% | [3] 45.7% | [4] 13.5% | [5] 46% | [6] 51.3% | [8] 83.1% | [9] 45.5% | [10] 22.6% | [11] 62.1% | [12] 24.3% | [13] 19.3% | [14] 61.5% | [15] 11.2% | [17] 24.2%

Cn1cc(-c2ncnc3ccc(-c4cnc(Cl)c(NS(C)(=O)=O)c4)cc23)c2ccccc21
active: [6] -18.1% | [7] -24.3% | [10] -23.9% | [11] 4.5% | [12] 7.19% | [14] 7.57%
inactive: [1] 15.9% | [2] 14.5% | [3] 31% | [4] 12.8% | [5] 15.4% | [8] 21.1% | [9] 20.6% | [13] 21.3% | [15] 20.3% | [16] 17.7% | [17] 25.3%

CO[C@@H](C(=O)N1Cc2[nH]nc(NC(=O)c3ccc(N4CCN(C)CC4)cc3)c2C1)c1ccccc1
active: [1] -1.07% | [3] 5.58% | [4] 4.9% | [5] 9.35% | [6] 7.44% | [7] -16.1% | [10] -16.3% | [11] -10.8% | [15] -35.7% | [17] -28.7%
inactive: [2] 44% | [8] 40.6% | [9] 81.7% | [12] 19.5% | [13] 21.5% | [14] 17.7% | [16] 26.4%

CN1CCC(CNc2ccc3ncc(-c4cccc(OC(F)(F)F)c4)n3n2)CC1
active: [1] -19.4% | [2] -45.3% | [3] 0.791% | [4] -32.8% | [5] -1.72% | [6] -1.52% | [7] -60.4% | [8] -26.6% | [9] -4.75% | [10] -79.5% | [11] -0.185% | [12] -95.8% | [13] -61.9% | [14] -49.5% | [15] -75.1% | [16] -84.4% | [17] -1.37%

CN1[C@@H]2CC[C@H]1/C(=C\c1ccccc1)C1=C2[C@@H](c2ccccc2)C(C#N)=C(N)O1
inactive: [1] 61.8% | [2] 55.5% | [3] 84.3% | [4] 84.9% | [5] 73.9% | [6] 84.4% | [7] 93.8% | [8] 97.2% | [9] 90.2% | [10] 58.6% | [11] 67% | [12] 98.5% | [13] 98.2% | [14] 85.2% | [15] 49.9% | [16] 87.7% | [17] 85.3%

Cc1[nH]c(/C=C2\C(=O)Nc3ccc(F)cc32)c(C)c1C(=O)NC[C@H](O)CN1CCOCC1
active: [1] -2.38% | [6] 3.3% | [17] 5.33%
inactive: [2] 49.4% | [3] 42.6% | [4] 15.1% | [5] 50.6% | [7] 19.6% | [8] 70.3% | [9] 64.7% | [10] 59.5% | [11] 37.8% | [12] 18.6% | [13] 11.8% | [14] 38.4% | [15] 10.7% | [16] 41%

CN(C[C@@H]1COCCO1)S(=O)(=O)Nc1ccc2ccc3ncc(-c4cnn(C)c4)cc3c(=O)c2c1
inactive: [1] 13.1% | [2] 38.5% | [3] 31.3% | [4] 55.2% | [5] 38.2% | [7] 11.5% | [8] 55.4% | [9] 52.1% | [10] 15.9% | [11] 28.1% | [12] 44.7% | [13] 37% | [14] 36.3% | [15] 24.1% | [16] 74.1% | [17] 10.2%
active: [6] 1.71%

Nc1ncnc2c1ccn2-c1cccc(NC(=O)c2ccc(N3CCOCC3)c(C(F)(F)F)c2)c1
inactive: [1] 51.8% | [3] 24.8% | [4] 72.9% | [5] 104% | [6] 77.3% | [7] 40.5% | [8] 43.2% | [9] 26.2% | [10] 32.2% | [11] 57.5% | [12] 53.7% | [13] 66.5% | [14] 67.1% | [15] 24.9% | [16] 62.6% | [17] 31%
active: [2] 4.92%

CC(C)CC(=O)Nc1n[nH]c2c1CN(C(=O)C1CCN(C)CC1)C2(C)C
active: [1] 2.42% | [2] 3.37% | [4] 8.63% | [6] -1.71% | [10] -3% | [13] 9.91% | [14] 3.99% | [15] 2.94% | [17] 9.26%
inactive: [3] 15.4% | [5] 33.5% | [7] 15.4% | [8] 18.3% | [9] 96.1% | [11] 33.7% | [12] 12% | [16] 13.1%

C#Cc1cccc(Nc2ncnc3cc(OCCOC)c(OCCOC)cc23)c1
active: [6] -21.9% | [7] 8.02%
inactive: [1] 51.3% | [2] 70.1% | [3] 40.4% | [4] 48.4% | [5] 54.3% | [8] 64.2% | [9] 56.9% | [10] 30.9% | [11] 68.6% | [12] 74.7% | [13] 74.6% | [14] 88.3% | [15] 54.1% | [16] 94.8% | [17] 77.8%

CC(C)(O)CC(=O)NCCn1ccc2ncnc(Nc3ccc(Oc4cccc(C(F)(F)F)c4)c(Cl)c3)c21
active: [1] 3.05% | [3] 3% | [4] 3.46% | [6] -21% | [7] -42.6% | [9] 9.15% | [10] -18.8% | [15] 0.422% | [16] -27.2% | [17] 9.88%
inactive: [2] 11% | [5] 25.6% | [8] 32.6% | [11] 17.5% | [12] 14.3% | [13] 14.1% | [14] 14.3%

O=C(NOC[C@H](O)CO)c1ccc(F)c(F)c1Nc1ccc(I)cc1F
active: [4] 9.99% | [16] -15.9%
inactive: [1] 45.7% | [2] 59.7% | [3] 43.5% | [5] 62% | [6] 46.3% | [7] 14.1% | [8] 95.1% | [9] 59.2% | [10] 62.2% | [11] 80.4% | [12] 33% | [13] 18.5% | [14] 93.3% | [15] 11.5% | [17] 24.1%

Cn1cc(-c2ccc(F)c(C(F)(F)F)c2)nc1C1CCN(c2ncnc3[nH]ncc23)CC1
inactive: [1] 55.4% | [2] 82.3% | [3] 47.8% | [4] 85.8% | [5] 80.4% | [6] 55.5% | [7] 55.2% | [8] 89.6% | [9] 61.2% | [10] 25.8% | [11] 43.1% | [12] 93.3% | [13] 89.2% | [14] 61.4% | [15] 68.9% | [16] 95.5% | [17] 73.5%

Cc1cc(Nc2nc(N[C@@H](C)c3ncc(F)cn3)ncc2Cl)n[nH]1
inactive: [2] 89.9% | [3] 88.1% | [4] 59.8% | [5] 91.6% | [6] 75.3% | [7] 45% | [8] 93.3% | [9] 87.5% | [10] 86.5% | [11] 65.3% | [12] 77.2% | [13] 58% | [14] 63.1% | [15] 62.4% | [16] 61.4% | [17] 14.7%
active: [1] 7%

C[C@@H]1COC(Nc2ccc3ncnc(Nc4ccc(OCc5nccs5)c(Cl)c4)c3c2)=N1
active: [6] -3.87% | [7] 0.932% | [9] 9.99% | [10] -17.5% | [11] 1.81%
inactive: [1] 17.6% | [2] 18.8% | [3] 10.4% | [4] 59.6% | [5] 25.3% | [8] 31.7% | [12] 50.1% | [13] 76.8% | [14] 45.1% | [15] 30.1% | [16] 46.9% | [17] 18.5%
